Survival data for 60 compounds are collected here from PubChem BioAssay AID463173 (ICCB-Longwood Screening Facility, Harvard Medical School, 2010).

SMILES strings stand for the structures. In all, about 52,000 compounds went through this assay and about 4,300 (8.3%) were called active. For the sample, actives were picked, then their nearest neighbours and some compounds at random. Values without a mark were called inactive. Cut-off read from the data, not from the text of the source: active = survival mostly below about 52% (no sharp cut-off); inactive = mostly above about 56%.

The subject of the experiment is DeltatarO mutant. Briefly: growth inhibition of S. aureus wild type versus tarO mutant, primary screen, teichoic acid synthesis inhibitors, RN4220, OD600 (AID 463173). The following applies: OD600, 18 h, active compounds read low, screened at 18.75 µg/mL (by protocol).
For `CCCN1CCN(CCCNC(=O)c2cc3c(s2)-c2ccccc2OC3)CC1`, the survival is 85%.

For the compound `COc1cccc(C(=O)Nc2c(C(=O)c3ccc(F)cc3)oc3ccccc23)c1`, the survival is 66%.

Consider `CCCNS(=O)(=O)c1ccc2[nH]c(=O)[nH]c2c1`, for which the survival is 96%.

As for `CCc1ccc(NC(=O)C(=O)NCC(c2cccnc2)N2CCN(Cc3ccccc3)CC2)cc1` (stereo not given), the survival is 75%.

For the compound `CCCCOc1ccc(C2C(=O)N(C3CCCCC3)CC(=O)N2CCCC)cc1` (stereo not given), the survival was 89%.

With `CCc1ccc2oc(-c3ccc(C)c(NC(=O)c4ccc(C#N)cc4F)c3)nc2c1`, the survival is 74%.

Take `COc1ccccc1NC(=O)Cn1ccn(-c2cc(C)cc(C)c2)c(=O)c1=O`: the survival was 55%.

`CCOC(=O)c1ccc(CN(Cc2ccc(Cl)cc2Cl)S(=O)(=O)c2cccc(Cl)c2)cc1`: the survival is 80%.

Regarding `CCc1nn(Cc2ccc(Cl)cc2)c(=O)c2cc3cc(C)ccc3n12`, the survival was 94%.

Consider `CCc1ccc(NC(=O)N2CCN(C(=O)c3nsc4ccccc34)CC2)cc1`, for which the survival is 87%.

In the case of `CCCCOC(=O)c1ccc(NC(=O)/C(C#N)=C/c2ccc(C)o2)cc1`, the survival is 49% (active).

Take `Cc1ccc(C)c(N2CCN(C(=O)C3CCN(C(=O)c4cc5sccc5n4C)CC3)CC2)c1`: the survival was 54%.

Turning to `COc1cc(CNCCCSc2nnnn2C)cc(Br)c1OC`, the survival was 81%.

`CCN(CC)c1ccc(-c2nc(-c3ccncc3)no2)cc1[N+](=O)[O-]`: the survival was 79%.

As for `COc1ccc(NC(=O)c2cc3c(=O)n(Cc4cccnc4)ccc3nc2C)c(OC)c1`, the survival was 83%.

As to `CC(C)NC(=O)C(c1ccccc1)N1Cc2ccccc2C1=O` (stereo not given), the survival was 101%.

Regarding `COc1ccc(NC(=O)c2ccc3c(=O)n4nc(Nc5cccc(Cl)c5C)sc4nc3c2)cc1`, the survival was 67%.

Turning to `c1ccc(N2CCN(N=C3c4ccccc4-c4ccccc43)CC2)nc1`, the survival is 18% (active).

For the compound `COc1ccc(OC)c(NC(=O)N2CC3CCCN3c3ccccc32)c1` (stereo not given), the survival was 89%.

Take `Cc1cccc(-c2nc3c(cnn3-c3ccccc3)c(=O)n2-c2ccc(Cl)cc2)c1`: the survival was 56%.

In the case of `CC(=O)N1c2ccccc2Sc2ccccc21`, the survival was 102%.

With `CC[n+]1c(C)sc2sc3ccccc3c21`, the survival is 68%.

For the compound `Cc1cccc(OCC(=O)Nc2cccc3cccnc23)c1C`, the survival was 60% (active).

Consider `CCCCOc1ccc(C(=O)N2CC(=O)Nc3ccc(Br)cc3C2c2ccc(F)cc2)cc1` (stereo not given), for which the survival was 39% (active).

Turning to `COc1cc(OC)cc(-c2nc(-c3cccc(C)c3)no2)c1`, the survival was -3% (active).

For the compound `CC1CCN(C(=O)c2cccc(Cl)c2)CC1`, the survival was 93%.

On to `Cc1cc2nc(-c3ccc(OCc4ccccc4F)cc3)cc(C(F)(F)F)n2n1`, for which the survival is 45% (active).

Turning to `CCOC(=O)Cn1nc(-c2ccccc2)c2cnc3ccc(OCC)cc3c21`, the survival was 109%.

For the compound `CCN(C(=O)c1cc2c(=O)oc3ccccc3c2s1)c1ccc(C)c(C)c1`, the survival is 15% (active).

Regarding `Cc1ccc(NC(=O)CC(C)S(=O)(=O)c2ccc3c(c2)NC(=O)CO3)cc1C` (stereo not given), the survival is 85%.

As for `CCOC(=O)CSc1nc2cc3c(cc2c(=O)n1CCCC(=O)NCc1ccc2c(c1)OCO2)OCO3`, the survival was 83%.

Take `CCOc1ccc(CN2CCN(Cc3ccc4c(c3)c3ccccc3n4CC)CC2)cc1`: the survival is 0% (active).

As to `CCOc1ccc(C(=O)Nc2cc(-c3nc4ccccc4o3)ccc2C)cc1Cl`, the survival is 51%.

As for `COc1ccc2c(Sc3ccccc3)c(C(=O)NCCc3ccc(Cl)cc3)[nH]c2c1`, the survival was 98%.

Turning to `CCc1ccc(NC(=O)CCCc2nc(-c3ccco3)no2)cc1`, the survival was 81%.

For the compound `COc1cccc(C(C(=O)NCc2ccccc2)N(C(=O)Cn2nnc3ccccc32)c2cccc(C(C)=O)c2)c1` (stereo not given), the survival was 44% (active).

As for `CCN(Cc1ccccc1)C(=O)Cn1c(=O)n(-c2cccc(C)c2)c(=O)c2c1c1cc(OC)ccc1n2C`, the survival was 59%.

For the compound `O=C(Cn1ccc2cc(S(=O)(=O)N3CCCCCC3)ccc21)NCc1ccccc1Cl`, the survival was 77%.

For `COc1ccc(-c2noc(COc3cc(C)c(Br)c(C)c3)n2)cc1OC`, the survival is 60%.

For the compound `CCOc1ccccc1Nc1nc2ccccc2nc1NS(=O)(=O)c1ccc(Cl)cc1`, the survival is 79%.

In the case of `COc1cc(OC)cc(N2C(=O)CSC23C(=O)Nc2ccccc23)c1` (stereo not given), the survival was 99%.

For `CC(C)Cn1c(-c2cccc(Br)c2)nc2ccccc21`, the survival is 21% (active).

Regarding `COc1ccc(-n2nc(C(=O)NCCc3cccc(C)c3)c3c4ccccc4n(C)c3c2=O)cc1Cl`, the survival is 89%.

As for `COc1cccc(-n2c(=O)c3sc4ccccc4c3n(CC(=O)NC3CCCCC3)c2=O)c1`, the survival was 126%.

As for `COc1ccc(CNC(=O)CCc2nc3cccnc3n2Cc2ccccc2)cc1`, the survival was 120%.

As to `CN1C(=O)/C(=C/c2cccs2)SC1=S`, the survival was 113%.

Consider `Cc1noc(Cn2c(=O)c3cc4c(cc3n(CC(=O)Nc3ccccc3F)c2=O)OCO4)n1`, for which the survival is 77%.

As to `CN(C)c1ccc(NC(=O)Cn2c(SCc3ccccc3F)nc3cccnc32)cc1`, the survival is 124%.

For the compound `CC(C)C(=O)Nc1ccc2nc(SCC(=O)N3CCc4ccccc43)sc2c1`, the survival is 97%.

On to `Cc1cc(C)c(C#N)c(S(C)(=O)=O)n1`, for which the survival is 106%.

Regarding `COc1ccc(N2CCN(c3ncnc4c3cnn4C)CC2)cc1`, the survival is 75%.

As to `CCCCN(C)C(=O)C1CCCN(c2ncnc3onc(-c4ccc(F)cc4)c23)C1` (stereo not given), the survival is 77%.

As for `CCCCCn1c(CCCNC(=O)c2ccccc2)nc2ccccc21`, the survival was 59%.

As for `COc1ccc(N=C2SCC(=O)N2C)cc1`, the survival is 76%.

On to `Cc1ccc(Nc2c(-c3ccccc3O)nc3cc(C)ccn23)cc1`, for which the survival is 78%.

Consider `COc1ccccc1C(=O)NCCn1cc(SCc2ccc(C)cc2)c2ccccc21`, for which the survival was 22% (active).

Turning to `CCN(CC)S(=O)(=O)c1ccc(NC(=O)CCc2c(C)nc3cc(-c4ccc(Cl)cc4)nn3c2C)cc1`, the survival is 92%.

In the case of `CCNC(=O)c1cnc2sc(N3CCC(C)CC3)nn2c1=O`, the survival is 74%.

For `COc1ccc(CNC(=O)CCc2c(C)nn(-c3ccc(N4CCCCC4)nn3)c2C)cc1`, the survival was 75%.

As to `CCCOc1ccc(C2c3c(-c4c(C)cc(C)cc4O)n[nH]c3C(=O)N2CCO)cc1` (stereo not given), the survival is 73%.
